# Laboratory results as given in PubChem BioAssay (NCATS).
# Where “and” joins values, the source holds several entries; their conditions need not be identical. Equal entries are not always repeated. Inconclusive results are not listed. Where a call stands in place of a potency, no number is given. A structure can be active in one record and inactive in another. Calls of active or inactive are those of the source. Unless noted, calls follow the shape of the dose curve; as a rule, active = well fitted curve in the direction sought with a large enough effect; inconclusive = small, poorly fitted or top-dose-only effect, or another doubt; inactive = no such curve, though single readings can be large; an effect the other way counts as inactive or inconclusive.
# Legend:
# [1] = biological target: Guanine nucleotide-binding protein G(i) subunit alpha-1 (Homo sapiens) (UniProt P63096); experiment: qHTS Assay for Inhibitors of RGS12 GoLoco Motif Activity (Green Fluorophore) (AID 879);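 also: negative values mean loss of peptide binding seen as reduced polarization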
# Guanine nucleotide-binding protein G(i) subunit alpha-1 (Homo sapiens), sequence (P63096 whole entry, looked up): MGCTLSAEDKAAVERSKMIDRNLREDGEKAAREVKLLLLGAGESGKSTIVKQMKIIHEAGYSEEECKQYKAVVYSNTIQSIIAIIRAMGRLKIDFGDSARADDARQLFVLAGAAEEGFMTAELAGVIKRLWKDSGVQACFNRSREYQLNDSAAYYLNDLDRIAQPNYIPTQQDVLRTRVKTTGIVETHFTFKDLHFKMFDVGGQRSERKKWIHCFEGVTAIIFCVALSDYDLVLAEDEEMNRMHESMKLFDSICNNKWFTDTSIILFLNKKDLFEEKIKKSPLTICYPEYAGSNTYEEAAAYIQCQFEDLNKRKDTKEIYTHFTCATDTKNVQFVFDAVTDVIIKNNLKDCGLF
# How it was run: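 A drop in FITC polarization marked displacement of the FITC-tagged RGS12 GoLoco peptide (10 nM) from Gαi1 (50 nM). Compounds were incubated 10 min at room temperature in Tris pH 7.5 buffer containing 150 mM NaCl, 0.1 mM GDP and 0.05% NP40; unlabeled peptide titration served as control.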
# [2] = biological target: Cytochrome P450 2C9 (Homo sapiens) (UniProt P11712); experiment: qHTS Assay for Inhibitors and Substrates of Cytochrome P450 2C9 (AID 883); also: potency is read from the fitted curve at half-maximal effect; nearly all actives have a fitted effect of over 60% in size
# Cytochrome P450 2C9 (Homo sapiens), sequence (P11712 whole entry, looked up, canonical isoform): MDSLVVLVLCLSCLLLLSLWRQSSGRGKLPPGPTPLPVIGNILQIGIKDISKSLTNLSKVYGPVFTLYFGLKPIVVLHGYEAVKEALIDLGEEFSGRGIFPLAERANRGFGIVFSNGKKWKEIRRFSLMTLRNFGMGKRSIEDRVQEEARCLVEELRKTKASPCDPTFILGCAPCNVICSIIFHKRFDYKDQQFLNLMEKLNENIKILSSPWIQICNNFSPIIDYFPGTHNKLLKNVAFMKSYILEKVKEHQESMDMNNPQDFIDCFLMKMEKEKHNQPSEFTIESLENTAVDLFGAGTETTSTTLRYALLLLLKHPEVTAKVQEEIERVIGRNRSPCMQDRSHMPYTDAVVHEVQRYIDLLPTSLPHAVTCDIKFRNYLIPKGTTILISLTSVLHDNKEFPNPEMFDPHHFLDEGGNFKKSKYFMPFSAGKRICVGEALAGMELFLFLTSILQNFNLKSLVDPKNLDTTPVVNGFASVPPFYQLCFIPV
# How it was run: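 Signal: luciferase luminescence reporting luciferin produced by CYP2C9. Conditions: 10nM enzyme, Luciferin-H 100uM at KM, 25mM KPO4, 37C, 60 min NADPH-driven reaction. Reference: 57uM sulphaphenazole as 100% inhibition.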
# [3] = biological target: Cytochrome P450 2D6 (Homo sapiens) (UniProt P10635); experiment: qHTS Assay for Inhibitors and Substrates of Cytochrome P450 2D6 (AID 891); also: nearly all actives have a fitted effect of over 60% in size; also: potency is read from the fitted curve at half-maximal effect;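 as to activity change, negative = inhibition: luciferin methyl ether substrate demethylated by CYP2D6 with NADPH regeneration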
# Cytochrome P450 2D6 (Homo sapiens), sequence (P10635 whole entry, looked up): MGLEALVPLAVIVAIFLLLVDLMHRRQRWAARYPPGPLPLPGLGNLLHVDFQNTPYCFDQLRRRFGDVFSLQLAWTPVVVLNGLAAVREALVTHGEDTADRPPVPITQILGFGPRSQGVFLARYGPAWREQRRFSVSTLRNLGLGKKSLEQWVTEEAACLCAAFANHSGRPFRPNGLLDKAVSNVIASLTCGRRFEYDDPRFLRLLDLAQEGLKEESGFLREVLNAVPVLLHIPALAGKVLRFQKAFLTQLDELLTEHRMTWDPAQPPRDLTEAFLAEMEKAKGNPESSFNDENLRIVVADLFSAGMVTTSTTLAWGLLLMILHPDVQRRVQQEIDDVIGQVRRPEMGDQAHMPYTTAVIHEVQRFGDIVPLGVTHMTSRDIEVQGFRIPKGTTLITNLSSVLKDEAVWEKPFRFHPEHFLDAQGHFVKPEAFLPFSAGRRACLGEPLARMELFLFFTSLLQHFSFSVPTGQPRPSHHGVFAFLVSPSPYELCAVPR
# How it was run: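 Luminescent read-out of luciferin formed by 5 nM human CYP2D6 demethylating 30 uM Luciferin-ME EGE (Km level) over 60 min at room temperature after NADPH regeneration addition. Data normalized to full inhibition by 1.43 uM quinidine.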
# [4] = biological target: Cytochrome P450 2C19 (Homo sapiens) (UniProt P33261); experiment: qHTS Assay for Inhibitors and Substrates of Cytochrome P450 2C19 (AID 899); also: nearly all actives have a fitted effect of over 60% in size; also: potency is read from the fitted curve at half-maximal effect
# Cytochrome P450 2C19 (Homo sapiens), sequence (P33261 whole entry, looked up): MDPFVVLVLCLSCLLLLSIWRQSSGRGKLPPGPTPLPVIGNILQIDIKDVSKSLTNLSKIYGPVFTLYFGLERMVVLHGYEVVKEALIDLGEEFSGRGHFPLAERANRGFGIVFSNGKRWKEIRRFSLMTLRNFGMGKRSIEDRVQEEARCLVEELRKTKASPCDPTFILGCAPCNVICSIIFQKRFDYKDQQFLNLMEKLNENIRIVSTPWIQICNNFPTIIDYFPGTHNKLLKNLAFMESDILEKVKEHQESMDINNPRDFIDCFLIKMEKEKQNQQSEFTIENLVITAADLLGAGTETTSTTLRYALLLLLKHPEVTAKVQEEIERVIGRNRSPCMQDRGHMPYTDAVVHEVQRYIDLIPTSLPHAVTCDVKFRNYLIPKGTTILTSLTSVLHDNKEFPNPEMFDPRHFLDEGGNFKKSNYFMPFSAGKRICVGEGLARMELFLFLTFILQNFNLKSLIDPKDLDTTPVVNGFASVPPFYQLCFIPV
# How it was run: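 Signal comes from luciferase acting on luciferin released by CYP2C19-mediated hydroxylation of Luciferin-H EGE, 10uM (KM). Assay mix: 5nM enzyme, 50mM KPO4; 60 min at 37C with NADPH regeneration. Data normalized against 57uM ketoconazole.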
# [5] = qHTS Assay for Identification of Small Molecule Agonists for Thrombopoietin (TPO) Signaling Pathway (AID 917)
# How it was run: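 Ba/F3 (mouse) + hTPO receptor + GpIIb-promoter luciferase; IL-3 withdrawn overnight; compound + 26 pM TPO (EC50), 24 hrs, 37 C, 5% CO2; Steadylite luminescence, 10 min RT.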
# [6] = biological target: Pyruvate kinase (Leishmania mexicana) (UniProt Q27686); experiment: qHTS Validation Assay for Inhibitors of Leishmania Mexicana Pyruvate Kinase (AID 945)
# Pyruvate kinase (Leishmania mexicana), sequence (Q27686 2-499 E452W): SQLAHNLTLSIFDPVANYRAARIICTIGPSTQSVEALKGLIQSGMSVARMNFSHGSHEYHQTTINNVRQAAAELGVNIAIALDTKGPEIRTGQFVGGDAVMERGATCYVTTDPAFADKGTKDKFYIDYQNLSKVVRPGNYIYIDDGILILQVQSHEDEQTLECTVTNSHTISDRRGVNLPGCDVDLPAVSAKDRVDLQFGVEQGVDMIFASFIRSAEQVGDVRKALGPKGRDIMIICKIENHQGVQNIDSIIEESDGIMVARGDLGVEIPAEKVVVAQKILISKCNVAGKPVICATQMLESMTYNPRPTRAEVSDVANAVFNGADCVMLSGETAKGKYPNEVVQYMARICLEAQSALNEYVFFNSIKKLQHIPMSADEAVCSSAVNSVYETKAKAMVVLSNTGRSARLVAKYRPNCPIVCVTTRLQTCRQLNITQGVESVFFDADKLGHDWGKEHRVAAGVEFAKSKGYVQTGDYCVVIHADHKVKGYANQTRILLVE
# How it was run: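 Mutant LmPYK (E451W), 0.2 nM, plus 0.5 mM PEP and 0.1 mM ADP in 50 mM imidazole pH 7.2 containing 0.01% Tween 20 and 0.05% BSA. Incubated 1 h at room temperature; luminescence via PKLight, normalized to DMSO.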
# [7] = biological target: Pyruvate kinase PKM (Homo sapiens) (UniProt P14618); experiment: qHTS Assay for Activators of Human Muscle Pyruvate Kinase (AID 954; active = well fitted curve in the direction sought with a large enough effect, not every such curve was filed as active)
# Pyruvate kinase PKM (Homo sapiens), sequence (P14618 whole entry, looked up): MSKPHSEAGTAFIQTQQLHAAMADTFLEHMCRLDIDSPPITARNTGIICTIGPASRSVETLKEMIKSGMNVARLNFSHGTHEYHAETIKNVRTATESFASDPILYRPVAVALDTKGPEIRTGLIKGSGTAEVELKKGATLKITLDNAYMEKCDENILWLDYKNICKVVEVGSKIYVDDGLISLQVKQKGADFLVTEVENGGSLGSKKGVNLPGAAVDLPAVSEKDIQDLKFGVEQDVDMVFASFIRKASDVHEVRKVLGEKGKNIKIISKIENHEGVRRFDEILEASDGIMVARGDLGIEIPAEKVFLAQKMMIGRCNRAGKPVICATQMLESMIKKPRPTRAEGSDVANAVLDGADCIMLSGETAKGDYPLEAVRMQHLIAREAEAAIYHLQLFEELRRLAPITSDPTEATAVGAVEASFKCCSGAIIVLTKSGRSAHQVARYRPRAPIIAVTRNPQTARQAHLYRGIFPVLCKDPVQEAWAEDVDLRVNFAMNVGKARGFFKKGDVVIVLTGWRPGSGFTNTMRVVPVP
# How it was run: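 ATP production by PKM2 detected via luciferase luminescence after 1 h room-temperature reaction (0.1 nM enzyme, PEP at Km 0.5 mM, ADP 0.1 mM, pH 7.2 imidazole buffer). Inhibition scaled to no-enzyme control; activation referenced to 0.3 nM enzyme wells.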
# [8] = biological target: alpha-glucosidase (Oryza sativa, rice) (UniProt Q653V4); experiment: Counterscreen for Glucocerebrosidase Inhibitors: qHTS Assay for Rice alpha-Glucosidase at pH 5.0 (AID 997)
# How it was run: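 Endpoint fluorogenic assay at pH 5.0: compounds (0.7 nM to 77 uM) titrated against 4 nM rice enzyme and 400 uM 4-MU-alpha-glucoside for 20 min at room temperature; NaOH/glycine stop, read ex 365/em 440 nm, Hill-fitted AC50.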
# [9] = qHTS assay for cell viability of HEK293 cells (AID 743288); conditions: ATP luminescence (CellTiter-Glo), 18 h, stronger effect = lower value; also: nearly all actives have a fitted effect of over 50% in size
# How it was run: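 ATP luminescence (CellTiter-Glo) reports metabolically competent cell number after parental HEK293 cells, 2,000/well, were treated with DMSO-dissolved compounds for 18 h at 37 C; reagent incubation 30 min, room temperature.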
# [10] = qHTS assay for cell viability of the p53RE-bla HCT-116 cell line (AID 743292); also: potency is read from the fitted curve at half-maximal effect; nearly all actives have a fitted effect of over 55% in size
# How it was run: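 In this qHTS counter-screen, metabolically competent p53RE-bla HCT-116 cells were counted via their ATP content. Compounds were applied for 16 h at 37 C and luciferase-coupled luminescence was measured.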
# [11] = AP1 Signaling Pathway (AID 357; active = well fitted curve in either direction with a large enough effect, not every such curve was filed as active;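 also: ME-180 reporter cells stimulated with EGF at its EC50 level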); conditions: ME-180 AP-1-bla reporter, EGF-induced, beta-lactamase ratio, 5 h; at 7.69 µM (top of the series) unless noted
# How it was run: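 AP-1-bla ME-180 cells, Opti-MEM + 0.5% dialyzed FBS, plated overnight 37 °C. Cpd titration + EC50 EGF, 5 h 37 °C. CCF4 2.5 h RT; ex 405, em 460/530 ratio → %activity, AC50.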
# [12] = NFAT Signaling Pathway (AID 444; active = well fitted curve in either direction with a large enough effect, not every such curve was filed as active;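 also: carbachol stimulus at about its EC50 of 1 µM final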); conditions: Jurkat NFAT-bla M1, carbachol, beta-lactamase ratio, 5 h; at 7.69 µM (top of the series) unless noted
# How it was run: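 Jurkat cells with NFAT-driven β-lactamase reporter and co-expressed M1 receptor, stimulated with carbachol (final 1 uM, ~EC50), compound titration, 5 h at 37 °C. CCF4 loaded 1 h at RT; 460/530 nm ratio gave %activity and AC50.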
# [13] = Stat Signaling Pathway (AID 446; active = well fitted curve in either direction with a large enough effect, not every such curve was filed as active;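 also: ME-180 cervical cancer cells given 40 pM IL-6 alongside compound; SIE-controlled beta-lactamase reporter measured as 460/530 nm FRET emission ratio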); conditions: ME-180 (cervical carcinoma) SIE beta-lactamase reporter, IL-6 stimulated, 5 h; at 7.69 µM (top of the series) unless noted
# How it was run: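 FRET read-out (405 nm excitation, 460/530 nm emission) of a beta-lactamase reporter under a STAT-inducible element in ME-180 cervical carcinoma cells. Cells with compound receive 40 pM IL-6 for 5 h. Values are normalised to AC90 stimulation and AC90 JAK-inhibitor controls.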
# [14] = Viability counterscreen for antagonist of constitutive androstane receptor (CAR) against the NCATS DSHEA and TCM libraries (AID 1794837);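 also: compound exposure lasted 24 h before viability reading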
# How it was run: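 Cell viability, CellTiter-Fluor, Ex/Em 405/540 nm, 1 h at 37C. HepG2-CYP2B6-hCAR, 2,500 cells/well; cpds + CITCO 48 uM final (antagonist mode), 24 h, 37C/5% CO2.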
# [15] = biological target: Nuclear receptor subfamily 1 group I member 3 (Homo sapiens) (UniProt Q14994); experiment: Primary qHTS for agonist of constitutive androstane receptor (CAR) against the NCATS DSHEA and TCM libraries (AID 1794839);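 also: HepG2 cells expressing human CAR with a CYP2B6 reporter plus PK11195 antagonist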
# Nuclear receptor subfamily 1 group I member 3 (Homo sapiens), sequence (Q14994 whole entry, looked up): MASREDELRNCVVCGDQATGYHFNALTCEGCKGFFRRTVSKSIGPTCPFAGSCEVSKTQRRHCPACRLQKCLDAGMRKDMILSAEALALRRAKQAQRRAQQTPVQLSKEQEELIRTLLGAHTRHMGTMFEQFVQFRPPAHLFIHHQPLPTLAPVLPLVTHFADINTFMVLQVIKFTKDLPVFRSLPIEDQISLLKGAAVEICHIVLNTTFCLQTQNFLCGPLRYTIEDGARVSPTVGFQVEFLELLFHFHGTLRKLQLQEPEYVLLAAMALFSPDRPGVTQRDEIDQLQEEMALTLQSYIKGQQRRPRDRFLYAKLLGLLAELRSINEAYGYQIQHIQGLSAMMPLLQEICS
# How it was run: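 Luminescence from ONE-Glo luciferase was the agonist read-out in HepG2-CYP2B6-hCAR cells exposed 24 h to test substances. Wells also held the CAR antagonist PK11195 at 0.75 µM final. Viability was by CellTiter-Fluor fluorescence.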
# [16] = HepG2 viability counterscreen (readout 2: ATP content) against the NCATS DSHEA and TCM libraries (AID 1794840)
# How it was run: (§1)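 1,000 HepG2 cells/well, 4 h attach; compounds ~24 h, 37C/5% CO2. Readout 1: GF-AFC 25 uM final, 30 min, fluorescence 380/510 nm. Readout 2: CellTiter-Glo, 30 min RT, luminescence.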
# [17] = HepG2 viability counterscreen (readout 1: protease activity) against the NCATS DSHEA and TCM libraries (AID 1794841);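 also: cells exposed to compounds for about 24 h before the protease read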
# How it was run: as §1
# [18] = biological target: Cytochrome P450 2D6 (Homo sapiens) (UniProt P10635); experiment: qHTS for inhibitors of CYP2D6 against the NCATS DSHEA and TCM libraries (AID 1919972)
# How it was run: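 CYP2D6 enzyme with pro-luciferin substrate in manufacturer buffer (typically 100 mM KPO4), preincubated 15 min RT with substances (most at 19.5 nM upward); NADPH regeneration system (1x) started 30–45 min RT reaction; P450-Glo luminescence read after 30 min; quinidine as intraplate control.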
# [19] = biological target: Cytochrome P450 2C9 (Homo sapiens) (UniProt P11712); experiment: qHTS for inhibitors of CYP2C9 against the NCATS DSHEA and TCM libraries (AID 1919973);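 also: luminogenic pro-luciferin CYP2C9 substrate turned into luciferin with NADPH regeneration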
# How it was run: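 Each CYP isoform and its pro-luciferin substrate, at isoform-specific final concentrations, were preincubated 15 min at RT with substances. NADPH regeneration solution (1x) started a 30-45 min reaction, and P450-Glo luminescence was read.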
# [20] = biological target: Cytochrome P450 1A2 (Homo sapiens) (UniProt P05177); experiment: qHTS for inhibitors of CYPIA2 against the NCATS DSHEA and TCM libraries (AID 1919976); conditions: recombinant CYP1A2 enzyme activity, luminescence; also: potency is read from the fitted curve at half-maximal effect
# Cytochrome P450 1A2 (Homo sapiens), sequence (P05177 whole entry, looked up): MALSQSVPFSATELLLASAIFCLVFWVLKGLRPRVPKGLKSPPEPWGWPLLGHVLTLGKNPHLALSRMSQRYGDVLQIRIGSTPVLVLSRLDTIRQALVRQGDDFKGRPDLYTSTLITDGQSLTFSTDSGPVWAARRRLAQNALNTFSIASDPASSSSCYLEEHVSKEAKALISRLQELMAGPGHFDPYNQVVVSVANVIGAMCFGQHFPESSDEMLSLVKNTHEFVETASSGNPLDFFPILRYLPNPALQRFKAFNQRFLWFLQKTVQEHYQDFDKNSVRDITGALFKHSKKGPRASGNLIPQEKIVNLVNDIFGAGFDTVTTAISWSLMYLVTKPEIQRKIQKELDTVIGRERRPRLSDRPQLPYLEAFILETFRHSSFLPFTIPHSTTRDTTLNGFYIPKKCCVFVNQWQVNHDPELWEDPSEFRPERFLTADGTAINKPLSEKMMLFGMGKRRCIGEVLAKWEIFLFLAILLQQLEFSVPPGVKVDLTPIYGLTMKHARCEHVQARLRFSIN
# How it was run: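 Reaction started with 1x NADPH regeneration solution and run 30-45 min, room temperature, protected from light, after compounds sat 15 min with CYP1A2 and pro-luciferin substrate. P450-Glo detection gave luminescence; furafylline served as control.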
smiles,measurement,setting,value
CN(CCOc1ccc(C[C@H](Nc2ccccc2C(=O)c2ccccc2)C(=O)O)cc1)c1ccccn1,outcome,[1],inactive
same,Potency,[2],10 µM (active)
same,Potency,[3],inactive and 31.6 nM (active)
same,Potency,[4],inactive and 3.98 µM (active)
same,outcome,[5],inactive
same,Potency,[6],inactive
same,outcome,[7],inactive
same,outcome,[8],inactive
same,max response,[9],-5.97% (inactive)
same,Potency,[10],50.1 µM (active)
C[C@@]12C(=O)OC(=O)[C@]1(C)[C@H]1CC[C@@H]2O1,"activity change, negative = inhibition",[11],-102% [at 17.2 µM] (active)
same,"activity change, negative = inhibition",[12],-99.7% [at 17.2 µM] (active)
same,"activity, negative = inhibition",[13],-85.9% [at 17.2 µM] (active)
C[C@H]1[C@H](C)CC[C@]2(C(=O)O)CC[C@]3(C)C(=CC[C@@H]4[C@@]5(C)CC[C@H](O)C(C)(C)[C@@H]5CC[C@]43C)[C@H]12,outcome,[14],inactive
same,outcome,[15],inactive
same,outcome,[16],inactive
same,outcome,[17],inactive
same,Potency,[18],inactive
same,Potency,[19],inactive
same,Potency,[20],3.55 µM (active)
